According to PubChem BioAssay (NCI):
About 83,000 compounds went through this panel and 20% of them were active in at least one assay; those are over-represented in the sample as a whole.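 Each cell line was grown in a 96-well plate and treated with one concentration of compound for 48 hours. Values below 10 were considered active.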 Activity calls are given as the source filed them.

Assays:
Assay in all cases: NCI-60 one-dose screen, 48 h (100 = growth as untreated, 0 = no growth, -100 = all killed)
Conditions in all cases: 10 µM unless noted
SR leukemia = system: SR leukemia
OVCAR-8 ovarian = system: OVCAR-8 ovarian
OVCAR-5 ovarian = system: OVCAR-5 ovarian
OVCAR-4 ovarian = system: OVCAR-4 ovarian
SK-OV-3 ovarian = system: SK-OV-3 ovarian
IGROV1 ovarian = system: IGROV1 ovarian
OVCAR-3 ovarian = system: OVCAR-3 ovarian
HS 578T breast = system: HS 578T breast
NCI/ADR-RES ovarian = system: NCI/ADR-RES ovarian
T-47D breast = system: T-47D breast
BT-549 breast = system: BT-549 breast
MDA-MB-435 melanoma = system: MDA-MB-435 melanoma
SW-620 colon = system: SW-620 colon
MCF7 breast = system: MCF7 breast
HCT-116 colon = system: HCT-116 colon
HCC-2998 colon = system: HCC-2998 colon
KM12 colon = system: KM12 colon
RPMI-8226 leukemia = system: RPMI-8226 leukemia

Measured: growth

COc1ccc(NC(=O)CSc2nnc(-c3ccc4nc(-c5ccc(OC)c(OC)c5)[nH]c4c3)o2)cc1OC
inactive: SR leukemia 104% | OVCAR-8 ovarian 101% | OVCAR-5 ovarian 95.2% | OVCAR-4 ovarian 106% | SK-OV-3 ovarian 120% | IGROV1 ovarian 91.3% | OVCAR-3 ovarian 108% | HS 578T breast 97.5% | NCI/ADR-RES ovarian 96.1% | T-47D breast 90.3% | BT-549 breast 90.7% | MDA-MB-435 melanoma 102% | SW-620 colon 105% | MCF7 breast 91.9% | HCT-116 colon 98.1% | HCC-2998 colon 111% | KM12 colon 101%

O=C(Nc1cccc(Cl)c1)Nc1nc2ccc([N+](=O)[O-])cc2o1
active: OVCAR-8 ovarian 6.36% | OVCAR-4 ovarian -3.53% | OVCAR-3 ovarian -13.9% | T-47D breast -10.9% | SW-620 colon 7.83% | HCT-116 colon 5.21% | KM12 colon 7.17%
inactive: SR leukemia 50.8% | OVCAR-5 ovarian 47.7% | SK-OV-3 ovarian 12.9% | IGROV1 ovarian 20.8% | HS 578T breast 36.4% | NCI/ADR-RES ovarian 10.4% | BT-549 breast 24% | MDA-MB-435 melanoma 19.2% | MCF7 breast 12.1% | HCC-2998 colon 24.3%

O=C(Nc1nc2ccc([N+](=O)[O-])cc2s1)Nc1ccccc1Cl
inactive: SR leukemia 18.1% | OVCAR-8 ovarian 12.8% | OVCAR-5 ovarian 81.8% | OVCAR-4 ovarian 14% | SK-OV-3 ovarian 22.8% | IGROV1 ovarian 39.1% | OVCAR-3 ovarian 16.8% | HS 578T breast 46.9% | NCI/ADR-RES ovarian 47.1% | BT-549 breast 36.9% | MDA-MB-435 melanoma 19.6% | SW-620 colon 46.1% | MCF7 breast 55.8% | HCT-116 colon 21.4% | HCC-2998 colon 47.6% | KM12 colon 26.4%
active: T-47D breast -0.208%

C#CCC#CCN1CCC[C@H]1C(=O)NCC(=O)OC
active: BT-549 breast -91.5%
inactive: SR leukemia 118% | OVCAR-8 ovarian 99.1% | OVCAR-5 ovarian 107% | OVCAR-4 ovarian 97.3% | SK-OV-3 ovarian 101% | IGROV1 ovarian 104% | OVCAR-3 ovarian 114% | HS 578T breast 117% | NCI/ADR-RES ovarian 96% | T-47D breast 94.8% | MDA-MB-435 melanoma 105% | SW-620 colon 113% | MCF7 breast 99.4% | HCT-116 colon 104% | HCC-2998 colon 106% | KM12 colon 103%

Oc1ccc(CSc2nnc(-c3ccc(Cl)cc3)n2-c2ccccc2)c2cccnc12
inactive: SR leukemia 31% | RPMI-8226 leukemia 16.4% | OVCAR-5 ovarian 57.7% | OVCAR-4 ovarian 38% | SK-OV-3 ovarian 32.6% | IGROV1 ovarian 24.2% | OVCAR-3 ovarian 25.3% | HS 578T breast 25.8% | T-47D breast 48.9% | BT-549 breast 35.7% | MDA-MB-435 melanoma 17.1% | SW-620 colon 23.9% | HCT-116 colon 13.3% | HCC-2998 colon 32.8% | KM12 colon 21.3%
active: NCI/ADR-RES ovarian 4.53% | MCF7 breast 9.16%

Clc1ccc(N/N=c2/oc3ccccc3cc2-c2cc3ccccc3[nH]2)cc1
active: MDA-MB-435 melanoma -71.4%
inactive: SR leukemia 90.8% | OVCAR-8 ovarian 62.3% | OVCAR-5 ovarian 83.4% | OVCAR-4 ovarian 69.5% | SK-OV-3 ovarian 89.6% | IGROV1 ovarian 57.2% | OVCAR-3 ovarian 47.7% | HS 578T breast 103% | NCI/ADR-RES ovarian 78.5% | T-47D breast 40.4% | BT-549 breast 80.3% | SW-620 colon 78.7% | MCF7 breast 53.3% | HCT-116 colon 66.9% | HCC-2998 colon 95.6% | KM12 colon 58.1%

COc1cc2oc(-c3cccc(NC(=O)c4cc(N)ccc4Cl)c3)cc(=O)c2c(OC)c1OC
inactive: SR leukemia 82.6% | RPMI-8226 leukemia 60.2% | OVCAR-5 ovarian 109% | OVCAR-4 ovarian 97.6% | SK-OV-3 ovarian 124% | IGROV1 ovarian 99.5% | OVCAR-3 ovarian 104% | HS 578T breast 114% | NCI/ADR-RES ovarian 100% | T-47D breast 62.4% | BT-549 breast 89.4% | MDA-MB-435 melanoma 89.5% | SW-620 colon 110% | MCF7 breast 96.1% | HCT-116 colon 101% | HCC-2998 colon 101% | KM12 colon 96.4%

C=CCn1c(-c2nc3ccc(C(=C(C#N)C#N)c4ccccc4)cc3[nH]2)cc2cc(Br)ccc21
inactive: SR leukemia 50.5% | RPMI-8226 leukemia 35.7% | OVCAR-5 ovarian 77.5% | OVCAR-4 ovarian 54.5% | SK-OV-3 ovarian 63.9% | IGROV1 ovarian 65.1% | OVCAR-3 ovarian 51.2% | HS 578T breast 64.4% | NCI/ADR-RES ovarian 54.2% | T-47D breast 43% | BT-549 breast 71.3% | MDA-MB-435 melanoma 75.2% | SW-620 colon 61.2% | HCT-116 colon 27.4% | HCC-2998 colon 61.2% | KM12 colon 34.1%
active: MCF7 breast 0.939%

COc1cc(Cn2cc3c(c2)-c2onc(CN4CCOCC4)c2CC3)cc(OC)c1OC
inactive: SR leukemia 114% | RPMI-8226 leukemia 91% | OVCAR-5 ovarian 95% | OVCAR-4 ovarian 74% | SK-OV-3 ovarian 106% | IGROV1 ovarian 99.8% | OVCAR-3 ovarian 113% | HS 578T breast 110% | NCI/ADR-RES ovarian 100% | T-47D breast 79.3% | BT-549 breast 96.7% | MDA-MB-435 melanoma 101% | SW-620 colon 112% | MCF7 breast 89% | HCT-116 colon 104% | HCC-2998 colon 105% | KM12 colon 101%

CC(C)C[C@@H]1N[C@@]2(C(=O)Nc3ccccc32)[C@@H](c2ccc(F)cc2)[C@@H]1C(=O)c1ccc(O)cc1
inactive: SR leukemia 73.5% | OVCAR-8 ovarian 97.1% | OVCAR-5 ovarian 95.6% | OVCAR-4 ovarian 89.6% | SK-OV-3 ovarian 108% | IGROV1 ovarian 53.4% | OVCAR-3 ovarian 96.9% | HS 578T breast 84.5% | NCI/ADR-RES ovarian 94.1% | T-47D breast 76.5% | BT-549 breast 113% | MDA-MB-435 melanoma 102% | SW-620 colon 101% | MCF7 breast 92.5% | HCT-116 colon 86.7% | HCC-2998 colon 108% | KM12 colon 96.1%

CN(C)C(=O)c1cc(-c2ccc3ncnc(NCc4ccccc4)c3c2)cnc1N
inactive: SR leukemia 89.3% | OVCAR-8 ovarian 97.3% | OVCAR-5 ovarian 62.9% | OVCAR-4 ovarian 80.7% | SK-OV-3 ovarian 110% | IGROV1 ovarian 34.2% | OVCAR-3 ovarian 85.1% | HS 578T breast 81.8% | NCI/ADR-RES ovarian 104% | T-47D breast 62% | BT-549 breast 111% | MDA-MB-435 melanoma 99.2% | SW-620 colon 102% | MCF7 breast 77.5% | HCT-116 colon 101% | HCC-2998 colon 102% | KM12 colon 101%

CC1=NC2=NN3C(=NN2C(c2ccccc2)=C1)N=NC(c1ccc(Br)cc1)=C3c1ccc(Br)cc1
inactive: SR leukemia 102% | RPMI-8226 leukemia 111% | OVCAR-5 ovarian 104% | OVCAR-4 ovarian 108% | SK-OV-3 ovarian 116% | IGROV1 ovarian 99.3% | OVCAR-3 ovarian 114% | HS 578T breast 105% | NCI/ADR-RES ovarian 119% | T-47D breast 108% | BT-549 breast 115% | MDA-MB-435 melanoma 110% | SW-620 colon 96.6% | MCF7 breast 94.4% | HCT-116 colon 117% | HCC-2998 colon 112% | KM12 colon 104%

O=C1CC(=O)N2CSCN(C(c3ccccc3)c3nc4ncncc4[nH]3)C2=N1 (centres undefined)
inactive: SR leukemia 118% | RPMI-8226 leukemia 107% | OVCAR-5 ovarian 111% | OVCAR-4 ovarian 107% | SK-OV-3 ovarian 113% | IGROV1 ovarian 99.3% | OVCAR-3 ovarian 107% | HS 578T breast 107% | NCI/ADR-RES ovarian 99.3% | T-47D breast 98.8% | BT-549 breast 105% | MDA-MB-435 melanoma 107% | SW-620 colon 102% | MCF7 breast 93.9% | HCT-116 colon 105% | HCC-2998 colon 99.4% | KM12 colon 103%

CC1=NC2=NC(=O)/C(=C3/N=C(C)C=C(c4ccccc4)N3N)NN2C(c2ccccc2)=C1
inactive: SR leukemia 116% | RPMI-8226 leukemia 111% | OVCAR-5 ovarian 101% | OVCAR-4 ovarian 96.7% | SK-OV-3 ovarian 98.8% | IGROV1 ovarian 70.1% | OVCAR-3 ovarian 108% | HS 578T breast 116% | NCI/ADR-RES ovarian 108% | T-47D breast 102% | BT-549 breast 111% | MDA-MB-435 melanoma 108% | SW-620 colon 108% | MCF7 breast 93.6% | HCT-116 colon 102% | HCC-2998 colon 110% | KM12 colon 98.4%

COc1ccc(Cn2cc3c(c2-c2cc(OC)c(OC)c(OC)c2)CCc2c(CN4CCOCC4)noc2-3)cc1
inactive: SR leukemia 23.8% | RPMI-8226 leukemia 28.3% | OVCAR-5 ovarian 32.1% | OVCAR-4 ovarian 52.8% | SK-OV-3 ovarian 54.2% | IGROV1 ovarian 28.3% | HS 578T breast 15.3% | T-47D breast 61.5% | BT-549 breast 76.8% | SW-620 colon 30.4% | MCF7 breast 16.8% | HCT-116 colon 13.4% | HCC-2998 colon 21.3% | KM12 colon 16.9%
active: OVCAR-3 ovarian 2.5% | NCI/ADR-RES ovarian 8.51% | MDA-MB-435 melanoma -19.9%

O=S(=O)(Nc1ccc(I)cc1Cl)c1ccc(-c2cnc(C3CC3)o2)cc1
active: OVCAR-3 ovarian -10.4% | MDA-MB-435 melanoma -4.66%
inactive: SR leukemia 34.5% | OVCAR-8 ovarian 62.2% | OVCAR-5 ovarian 75.4% | OVCAR-4 ovarian 67% | SK-OV-3 ovarian 57.8% | IGROV1 ovarian 43.2% | HS 578T breast 17.3% | NCI/ADR-RES ovarian 28.1% | T-47D breast 31.7% | BT-549 breast 34.9% | SW-620 colon 17.9% | MCF7 breast 23.1% | HCT-116 colon 22.1% | HCC-2998 colon 78.6% | KM12 colon 26%

C=C1CC[C@@H]2[C@](C)(CO)[C@H](O)CC[C@@]2(C)[C@@H]1C/C(O)=C1\CCOC1=O
inactive: SR leukemia 83.6% | OVCAR-8 ovarian 98.5% | OVCAR-5 ovarian 120% | OVCAR-4 ovarian 94.7% | SK-OV-3 ovarian 113% | IGROV1 ovarian 107% | OVCAR-3 ovarian 93.2% | HS 578T breast 92.3% | NCI/ADR-RES ovarian 98% | T-47D breast 96.6% | BT-549 breast 109% | MDA-MB-435 melanoma 94.6% | SW-620 colon 94.9% | MCF7 breast 77% | HCT-116 colon 95.4% | HCC-2998 colon 104% | KM12 colon 111%
